Assay results reported in PubChem BioAssay (NCI).
This is part of a sample that, as a whole, favours compounds with a hit. Of some 83,000 tested, about 20% had one in any assay.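 Method: cells in 96-well plates; compound added at one concentration; 48 h incubation; percent growth measured; values under 10 scored active.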 Active and inactive are the calls of the source.

Columns and labels:
Experiment in all cases: NCI-60 one-dose screen, 48 h (100 = growth as untreated, 0 = no growth, -100 = all killed)
Details in all cases: 10 µM
DU-145 prostate = test system: DU-145 prostate
K-562 leukemia = test system: K-562 leukemia
MDA-MB-231 breast = test system: MDA-MB-231 breast
RXF 393 renal = test system: RXF 393 renal
SF-268 CNS = test system: SF-268 CNS
SF-295 CNS = test system: SF-295 CNS
SF-539 CNS = test system: SF-539 CNS
UACC-257 melanoma = test system: UACC-257 melanoma
M14 melanoma = test system: M14 melanoma

Measured: growth

COc1ccc(Cn2cc3c(c2-c2cc(OC)c(OC)c(OC)c2)CCc2cnoc2-3)cc1[N+](=O)[O-]
inactive: DU-145 prostate 10.1% | K-562 leukemia 15.3% | MDA-MB-231 breast 25.6% | RXF 393 renal 10.5% | SF-268 CNS 47.6% | UACC-257 melanoma 78.1% | M14 melanoma 11.4%
active: SF-295 CNS -15.3% | SF-539 CNS -10.5%

COc1ccc2c(c1)/C(=C/c1cc(OC)c(OC)c(OC)c1)C(=O)N2C
active: DU-145 prostate -0.621% | K-562 leukemia 0.985% | RXF 393 renal -60.8% | SF-268 CNS 0.418% | SF-295 CNS -30.1% | SF-539 CNS -22% | UACC-257 melanoma -6.05% | M14 melanoma 8.46%
inactive: MDA-MB-231 breast 20.9%

Cc1ccc2nc3[nH]c(=O)[nH]c(=O)c3c(N)c2c1
inactive: DU-145 prostate 77.2% | K-562 leukemia 96.2% | MDA-MB-231 breast 95.8% | RXF 393 renal 77.7% | SF-268 CNS 88.5% | SF-295 CNS 90.9% | SF-539 CNS 92.3% | UACC-257 melanoma 88.9% | M14 melanoma 96%

O=C(Nc1cccc([N+](=O)[O-])c1)NN1CCCCCC1
inactive: DU-145 prostate 94.7% | K-562 leukemia 84.1% | MDA-MB-231 breast 77.7% | RXF 393 renal 113% | SF-268 CNS 98.1% | SF-295 CNS 94% | SF-539 CNS 86.9% | UACC-257 melanoma 105% | M14 melanoma 110%

O=[N+]([O-])c1ccc2c(c1)Cc1cc(I)ccc1-2
inactive: DU-145 prostate 116% | K-562 leukemia 95.6% | MDA-MB-231 breast 102% | RXF 393 renal 101% | SF-268 CNS 103% | SF-295 CNS 82.5% | SF-539 CNS 116% | UACC-257 melanoma 108% | M14 melanoma 101%

CCOc1nc(-c2ccccc2)cc2c(O)c(C(=O)N/N=C/c3ccc(OC)cc3)[nH]c(=O)c12
inactive: DU-145 prostate 122% | K-562 leukemia 74.4% | MDA-MB-231 breast 126% | SF-268 CNS 112% | SF-295 CNS 91% | SF-539 CNS 93.2% | UACC-257 melanoma 130% | M14 melanoma 110%
active: RXF 393 renal 6.86%

COc1ccc(/C(=C/c2cc(OC)c(OC)cc2[N+](=O)[O-])C(=O)O)cc1
inactive: DU-145 prostate 124% | K-562 leukemia 94.6% | MDA-MB-231 breast 96.7% | RXF 393 renal 126% | SF-268 CNS 111% | SF-295 CNS 121% | SF-539 CNS 99.6% | UACC-257 melanoma 118% | M14 melanoma 104%

COc1cc(OC)cc(-c2n/c(=C\c3c(O)[nH]c4ccc(OC)cc34)cc3c2=Nc2ccccc2-3)c1
active: DU-145 prostate 3.54% | K-562 leukemia -9.91% | MDA-MB-231 breast 3.25%
inactive: RXF 393 renal 79.7% | SF-268 CNS 73.6% | SF-295 CNS 98.4% | SF-539 CNS 108% | UACC-257 melanoma 115% | M14 melanoma 21.4%

COc1cc(/C=C/C(=O)c2cc(-c3ccccc3)ccc2O)cc(OC)c1OC
inactive: DU-145 prostate 91% | K-562 leukemia 34% | MDA-MB-231 breast 71% | RXF 393 renal 97.8% | SF-268 CNS 83.2% | SF-295 CNS 74.6% | SF-539 CNS 80.2% | UACC-257 melanoma 69.9% | M14 melanoma 96.7%

COc1ccc(-c2ccccc2)cc1C(=O)c1ccc(-c2ccccc2)cc1
inactive: DU-145 prostate 94% | K-562 leukemia 20.8% | MDA-MB-231 breast 96.8% | RXF 393 renal 85.7% | SF-268 CNS 88.5% | SF-295 CNS 53.4% | SF-539 CNS 88.4% | UACC-257 melanoma 106% | M14 melanoma 52%

CCOC(=O)C(=O)Cc1cccnn1
inactive: DU-145 prostate 113% | K-562 leukemia 110% | MDA-MB-231 breast 96.4% | RXF 393 renal 102% | SF-268 CNS 113% | SF-295 CNS 139% | SF-539 CNS 92.4% | UACC-257 melanoma 96.2% | M14 melanoma 103%

CC[C@@]1(C(N)=O)CC2C=CC1C2 (stereo not given in full)
inactive: DU-145 prostate 113% | K-562 leukemia 92.6% | MDA-MB-231 breast 109% | RXF 393 renal 112% | SF-268 CNS 119% | SF-295 CNS 110% | SF-539 CNS 111% | UACC-257 melanoma 118% | M14 melanoma 102%

O=C(CCc1ccccc1)N1CCN(C(=O)CCc2ccccc2)CC1
inactive: DU-145 prostate 140% | K-562 leukemia 108% | MDA-MB-231 breast 90.8% | RXF 393 renal 109% | SF-268 CNS 117% | SF-295 CNS 111% | SF-539 CNS 104% | UACC-257 melanoma 92.6% | M14 melanoma 95.9%

COc1cc(/C=C/C(=O)c2cc(-c3ccc(C(F)(F)F)cc3)ccc2O)cc(OC)c1OC
inactive: DU-145 prostate 81% | K-562 leukemia 41% | MDA-MB-231 breast 61.3% | RXF 393 renal 61% | SF-268 CNS 76.2% | SF-295 CNS 78.1% | SF-539 CNS 92.3% | UACC-257 melanoma 82.5% | M14 melanoma 81.8%

C=CCn1ccc(=O)nc1SC
inactive: DU-145 prostate 117% | K-562 leukemia 103% | MDA-MB-231 breast 109% | RXF 393 renal 129% | SF-268 CNS 108% | SF-295 CNS 107% | SF-539 CNS 105% | UACC-257 melanoma 102% | M14 melanoma 104%

CCOC(=O)c1c(Cl)c2c(n1Cc1cccc(OC)c1)-c1oncc1CC2
active: SF-295 CNS -1.65% | SF-539 CNS 5.6%
inactive: DU-145 prostate 21.6% | K-562 leukemia 17.6% | MDA-MB-231 breast 57.1% | RXF 393 renal 46.5% | SF-268 CNS 44.5% | UACC-257 melanoma 49.1% | M14 melanoma 17.9%

CCOc1nc(-c2ccccc2)cc2c(O)c(C(=O)NCCCO)[nH]c(=O)c12
inactive: DU-145 prostate 100% | K-562 leukemia 111% | MDA-MB-231 breast 102% | RXF 393 renal 63.2% | SF-268 CNS 103% | SF-295 CNS 77.5% | SF-539 CNS 93.9% | UACC-257 melanoma 122% | M14 melanoma 94.4%

COc1cc(N=C2C(=O)N(Cc3ccccc3)c3ccccc32)cc(OC)c1OC
inactive: DU-145 prostate 104% | K-562 leukemia 97.4% | MDA-MB-231 breast 105% | SF-268 CNS 97.4% | SF-295 CNS 94.3% | SF-539 CNS 93% | UACC-257 melanoma 96.6% | M14 melanoma 98.2%
active: RXF 393 renal -23%

COc1cc(C2c3cc4c(cc3C(O)C(CO)C2CO)OCO4)cc(OC)c1OC (stereo not given)
inactive: K-562 leukemia 11.3% | MDA-MB-231 breast 41.2% | SF-268 CNS 35.9% | UACC-257 melanoma 62% | M14 melanoma 22.5%
active: DU-145 prostate 0.809% | RXF 393 renal -6.08% | SF-295 CNS -42.8% | SF-539 CNS -16.4%

CC1(C)CCc2cc(-c3ccn(S(=O)(=O)c4ccc(Cl)cc4)n3)ccc2O1
inactive: DU-145 prostate 88.3% | K-562 leukemia 52.4% | MDA-MB-231 breast 76.4% | RXF 393 renal 89% | SF-268 CNS 90.7% | SF-295 CNS 78.7% | SF-539 CNS 101% | UACC-257 melanoma 64.9% | M14 melanoma 80.1%

C#CCNCCCN1C(=O)c2ccc3c4c(ccc(c24)C1=O)C(=O)N(CCCNCC#C)C3=O
active: DU-145 prostate -98.8% | K-562 leukemia -4.82% | MDA-MB-231 breast 0.356% | RXF 393 renal -91.4% | SF-268 CNS -26.4% | SF-295 CNS -82.9% | SF-539 CNS -97% | UACC-257 melanoma -87.8% | M14 melanoma -91%

CC(=O)Nc1nc(C)c(C(=O)NNC=O)s1
inactive: DU-145 prostate 108% | K-562 leukemia 54.8% | MDA-MB-231 breast 106% | RXF 393 renal 109% | SF-268 CNS 94.8% | SF-295 CNS 112% | SF-539 CNS 102% | UACC-257 melanoma 106% | M14 melanoma 120%

CCOC(=O)c1sc(NC(=O)c2cc(OC)c(OC)c(OC)c2)nc1C
inactive: DU-145 prostate 110% | K-562 leukemia 51.2% | MDA-MB-231 breast 96.3% | RXF 393 renal 119% | SF-268 CNS 97.3% | SF-295 CNS 110% | SF-539 CNS 103% | UACC-257 melanoma 108% | M14 melanoma 118%

O=C(N/N=C/c1ccccc1O)c1ccccc1
active: UACC-257 melanoma -8.71%
inactive: DU-145 prostate 32.4% | K-562 leukemia 15.8% | MDA-MB-231 breast 32.5% | RXF 393 renal 41.2% | SF-268 CNS 30% | SF-295 CNS 26% | SF-539 CNS 27.9% | M14 melanoma 26.5%

CCN(CC)CC(O)CNc1ccnc2cc(Cl)c(Cl)cc12 (stereo not given)
inactive: DU-145 prostate 92.6% | K-562 leukemia 77.7% | MDA-MB-231 breast 60% | RXF 393 renal 81.5% | SF-268 CNS 83.2% | SF-295 CNS 97.9% | SF-539 CNS 95.5% | UACC-257 melanoma 101% | M14 melanoma 106%

CC1(C)CC(=O)c2c(nc3ccc(Cl)cc3c2-c2ccccc2)C1
active: RXF 393 renal 3.11%
inactive: DU-145 prostate 106% | K-562 leukemia 55.7% | MDA-MB-231 breast 85% | SF-268 CNS 90.9% | SF-295 CNS 76% | SF-539 CNS 97.9% | UACC-257 melanoma 106% | M14 melanoma 99.9%

O=C(O)c1ccccc1C(=O)c1cccc2c(F)cccc12
inactive: DU-145 prostate 112% | K-562 leukemia 108% | MDA-MB-231 breast 99.2% | RXF 393 renal 114% | SF-268 CNS 111% | SF-295 CNS 122% | SF-539 CNS 104% | UACC-257 melanoma 98.4% | M14 melanoma 103%

CCOC(=O)C(CCC1=NC(C)(C)CC(C)O1)C(=O)OCC (stereo not given)
inactive: DU-145 prostate 10.4% | K-562 leukemia 85% | MDA-MB-231 breast 106% | RXF 393 renal 85% | SF-268 CNS 98% | SF-295 CNS 74.5% | SF-539 CNS 102% | UACC-257 melanoma 105% | M14 melanoma 84%

Cc1ccc(NS(=O)(=O)c2ccccc2)c(NS(=O)(=O)c2ccccc2)c1
inactive: DU-145 prostate 92.8% | K-562 leukemia 108% | MDA-MB-231 breast 103% | RXF 393 renal 130% | SF-268 CNS 102% | SF-295 CNS 104% | SF-539 CNS 110% | UACC-257 melanoma 107% | M14 melanoma 102%

Nc1ccc2c(c1)Cc1cc(N)c(Cl)cc1-2
inactive: DU-145 prostate 119% | K-562 leukemia 104% | MDA-MB-231 breast 88.4% | RXF 393 renal 110% | SF-268 CNS 113% | SF-295 CNS 99.1% | SF-539 CNS 95.9% | UACC-257 melanoma 94.5% | M14 melanoma 107%
